PubChem BioAssay AID1159580 (chemical genetic matrix, 2015)
Where “and” joins values, the source holds several entries; their conditions need not be identical. Equal values may be shown once. Out of some 5,500 compounds screened, about 2,000 (36%) were called active. Inconclusive results (about 18%) are left out. Rule as the data show it: active = normalized growth mostly below about 0.91 (no sharp cut-off); inconclusive = no clear call, values can overlap the other calls; inactive = mostly above about 0.92. Some of the results follow. Some structures have more than one record in an assay (separate samples or runs), and their calls can disagree.

Test: chemical genetic growth profiling, strain panel (AID 1159580);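 also: tested at 20 µM; growth read once vehicle control cultures reached saturation at 30 °C; 1 = growth at the plate median or of vehicle wells; lower values mean less growth of the strain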
Conditions: growth OD

Measured: normalized growth

CN1CCN(CCCN2c3ccccc3Sc3ccc(Cl)cc32)CC1
inactive: S. cerevisiae deletion strains, locus YKL009W, strain mrt4, stronger effect = lower value 0.936 | S. cerevisiae deletion strains, locus YKL068W, stronger effect = lower value 0.989 | S. cerevisiae deletion strains, locus YKL085W, strain MDH1 (second series), stronger effect = lower value 0.979 | S. cerevisiae deletion strains, locus YKL085W, strain MDH1, stronger effect = lower value 0.979 | S. cerevisiae deletion strains, locus YKL160W, strain elf1, stronger effect = lower value 0.974 | S. cerevisiae deletion strains, locus YKR026C, strain gcn3, stronger effect = lower value 0.976 | S. cerevisiae deletion strains, locus YKR091W, strain srl3, stronger effect = lower value 0.982 | S. cerevisiae deletion strains, locus YLL001W, strain dnm1, stronger effect = lower value 0.959 | S. cerevisiae deletion strains, locus YLL041C, strain sdh2, stronger effect = lower value 0.943 | S. cerevisiae deletion strains, locus YLR039C, strain RIC1, stronger effect = lower value 1.18 | S. cerevisiae deletion strains, locus YLR058C, strain SHM2, stronger effect = lower value 0.963 | S. cerevisiae deletion strains, locus YLR102C, strain apc9, stronger effect = lower value 1.01 | S. cerevisiae deletion strains, locus YLR113W, strain HOG1, stronger effect = lower value 0.966 | S. cerevisiae deletion strains, locus YLR258W, strain gsy2, stronger effect = lower value 0.943 | S. cerevisiae deletion strains, locus YLR262C, strain YPT6 (second series), stronger effect = lower value 1.06 | S. cerevisiae deletion strains, locus YLR262C, strain YPT6, stronger effect = lower value 0.689 | S. cerevisiae deletion strains, locus YLR268W, strain sec22, stronger effect = lower value 0.935 | S. cerevisiae deletion strains, locus YLR357W, strain rsc2, stronger effect = lower value 0.914 | S. cerevisiae deletion strains, locus YLR370C, strain arc18, stronger effect = lower value 0.953 | S. cerevisiae deletion strains, locus YLR371W, strain rom2, stronger effect = lower value 1.01 | S. cerevisiae deletion strains, locus YLR384C, strain iki3, stronger effect = lower value 0.987 | S. cerevisiae deletion strains, locus YML016C, strain PPZ1, stronger effect = lower value 0.986 | S. cerevisiae deletion strains, locus YML032C, strain rad52, stronger effect = lower value 0.909 | S. cerevisiae deletion strains, locus YML124C, strain tub3, stronger effect = lower value 0.997 | S. cerevisiae deletion strains, locus YMR078C, strain ctf18, stronger effect = lower value 1 | S. cerevisiae deletion strains, locus YMR129W, stronger effect = lower value 0.966 | S. cerevisiae deletion strains, locus YMR205C, strain PFK2, stronger effect = lower value 0.943 | S. cerevisiae deletion strains, locus YNL071W, strain lat1, stronger effect = lower value 0.918 | S. cerevisiae deletion strains, locus YNL175C, strain NOP13, stronger effect = lower value 0.983 | S. cerevisiae deletion strains, locus YNL183C, strain NPR1, stronger effect = lower value 0.987 | S. cerevisiae deletion strains, locus YNL197C, strain WHI3, stronger effect = lower value 0.975 | S. cerevisiae deletion strains, locus YNL224C, strain SQS1, stronger effect = lower value 1 | S. cerevisiae deletion strains, locus YNL248C, strain rpa49, stronger effect = lower value 0.913 | S. cerevisiae deletion strains, locus YNL250W, strain rad50, stronger effect = lower value 0.983 | S. cerevisiae deletion strains, locus YNL271C, strain bni1, stronger effect = lower value 0.994 | S. cerevisiae deletion strains, locus YNL298W, strain CLA4, stronger effect = lower value 0.937 | S. cerevisiae deletion strains, locus YNL322C, strain KRE1 (second series), stronger effect = lower value 0.995 | S. cerevisiae deletion strains, locus YNR049C, strain mso1, stronger effect = lower value 0.986 | S. cerevisiae deletion strains, locus YOL012C, strain htz1 0.226 | S. cerevisiae deletion strains, locus YOL147C, strain pex11, stronger effect = lower value 0.938 | S. cerevisiae deletion strains, locus YOR061W, strain CKA2, stronger effect = lower value 0.913 | S. cerevisiae deletion strains, locus YOR069W, strain VPS5, stronger effect = lower value 0.996 | S. cerevisiae deletion strains, locus YOR080W, strain dia2, stronger effect = lower value 1 | S. cerevisiae deletion strains, locus YOR136W, strain idh2, stronger effect = lower value 0.925 | S. cerevisiae deletion strains, locus YOR144C, strain elg1, stronger effect = lower value 1 | S. cerevisiae deletion strains, locus YOR231W, strain MKK1, stronger effect = lower value 0.968 | S. cerevisiae deletion strains, locus YOR290C, strain snf2, stronger effect = lower value 0.913 | S. cerevisiae deletion strains, locus YOR316C, strain cot1, stronger effect = lower value 1.01 | S. cerevisiae deletion strains, locus YPL078C, strain atp4, stronger effect = lower value 0.92 | S. cerevisiae deletion strains, locus YPL106C, strain sse1, stronger effect = lower value 0.999 | S. cerevisiae deletion strains, locus YPL240C, strain hsp82, stronger effect = lower value 0.983 | S. cerevisiae deletion strains, locus YPL256C, strain CLN2, stronger effect = lower value 0.978 | S. cerevisiae deletion strains, locus YPR119W, strain clb2, stronger effect = lower value 1.01 | S. cerevisiae deletion strains, locus YPR141C, strain kar3, stronger effect = lower value 0.999 | S. cerevisiae deletion strains, locus YPR167C, strain met16, stronger effect = lower value 0.979
active: S. cerevisiae deletion strains, locus YKL190W, strain CNB1, stronger effect = lower value 0.124 | S. cerevisiae deletion strains, locus YKR001C, strain vps1, stronger effect = lower value 0.0709 | S. cerevisiae deletion strains, locus YLL026W, stronger effect = lower value 0.898 | S. cerevisiae deletion strains, locus YLR027C, strain aat2, stronger effect = lower value 0.843 | S. cerevisiae deletion strains, locus YLR221C, strain rsa3, stronger effect = lower value 0.885 | S. cerevisiae deletion strains, locus YLR320W, strain mms22, stronger effect = lower value 0.866 | S. cerevisiae deletion strains, locus YLR330W, strain CHS5, stronger effect = lower value 0.892 | S. cerevisiae deletion strains, locus YLR342W, strain FKS1 (second series), stronger effect = lower value 0.405 | S. cerevisiae deletion strains, locus YLR342W, strain FKS1, stronger effect = lower value 0.523 | S. cerevisiae deletion strains, locus YLR418C, strain cdc73, stronger effect = lower value 0.25 | S. cerevisiae deletion strains, locus YML120C, strain ndi1, stronger effect = lower value 0.823 | S. cerevisiae deletion strains, locus YMR058W, strain fet3, stronger effect = lower value 0.742 | S. cerevisiae deletion strains, locus YMR125W, strain sto1, stronger effect = lower value 0.869 | S. cerevisiae deletion strains, locus YMR223W, strain ubp8, stronger effect = lower value 0.784 | S. cerevisiae deletion strains, locus YMR231W, strain pep5, stronger effect = lower value 0.0744 | S. cerevisiae deletion strains, locus YMR263W, strain SAP30, stronger effect = lower value 0.717 | S. cerevisiae deletion strains, locus YNL067W, strain RPL9B, stronger effect = lower value 0.724 | S. cerevisiae deletion strains, locus YNL209W, strain ssb2, stronger effect = lower value 0.652 | S. cerevisiae deletion strains, locus YNL233W, strain BNI4, stronger effect = lower value 0.635 | S. cerevisiae deletion strains, locus YNL307C, strain MCK1, stronger effect = lower value 0.777 | S. cerevisiae deletion strains, locus YNL322C, strain KRE1, stronger effect = lower value 0.0727 | S. cerevisiae deletion strains, locus YNR052C, strain pop2, stronger effect = lower value 0.732 | S. cerevisiae deletion strains, locus YOL006C, strain TOP1, stronger effect = lower value 0.427 | S. cerevisiae deletion strains, locus YOR001W, strain rrp6, stronger effect = lower value 0.864 | S. cerevisiae deletion strains, locus YOR070C, strain gyp1, stronger effect = lower value 0.347 | S. cerevisiae deletion strains, locus YOR083W, strain WHI5 (second series), stronger effect = lower value 0.652 | S. cerevisiae deletion strains, locus YOR083W, strain WHI5, stronger effect = lower value 0.669 | S. cerevisiae deletion strains, locus YOR106W, strain vam3, stronger effect = lower value 0.161 | S. cerevisiae deletion strains, locus YOR184W, strain ser1, stronger effect = lower value 0.248 | S. cerevisiae deletion strains, locus YOR265W, strain rbl2, stronger effect = lower value 0.91 | S. cerevisiae deletion strains, locus YOR270C, strain vph1, stronger effect = lower value 0.673 | S. cerevisiae deletion strains, locus YPL051W, strain arl3, stronger effect = lower value 0.778 | S. cerevisiae deletion strains, locus YPL241C, strain CIN2, stronger effect = lower value 0.484 | S. cerevisiae deletion strains, locus YPR163C, strain tif3, stronger effect = lower value 0.148 | S. cerevisiae deletion strains, strain wtn01, stronger effect = lower value 0.355 | S. cerevisiae strains, strain wild type, stronger effect = lower value 0.0575
0.512 (active) and 0.943 (inactive): S. cerevisiae deletion strains, locus YNL153C, strain GIM3, stronger effect = lower value
0.151 (active) and 1.03 (inactive): S. cerevisiae deletion strains, locus YMR307W, strain GAS1, stronger effect = lower value
0.101 (active) and 1.03 (inactive): S. cerevisiae deletion strains, locus YPL055C, strain LGE1, stronger effect = lower value
0.0843 (active) and 0.921 (inactive): S. cerevisiae deletion strains, locus YNL128W, strain TEP1, stronger effect = lower value
